Experimental data taken from publication PMC4336329 (PLoS ONE, 2015).
In all, about 310,000 compounds went through this assay and about 14,000 (4.5%) showed an effect of 50% or more. Effects have a minus sign here. The full list was thinned out, with strong results kept by preference.
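Note: peak tail current of the secondary pulse compared with the same well before compound.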

These compounds were tested against human ether-à-go-go-related gene (hERG) potassium channel (human, UniProt Q12809) (assay: primary screen, population patch clamp on CHO cells stably expressing hERG; higher = less effect of the substance).
Sequence of human ether-à-go-go-related gene (hERG) potassium channel (Q12809 whole entry, looked up): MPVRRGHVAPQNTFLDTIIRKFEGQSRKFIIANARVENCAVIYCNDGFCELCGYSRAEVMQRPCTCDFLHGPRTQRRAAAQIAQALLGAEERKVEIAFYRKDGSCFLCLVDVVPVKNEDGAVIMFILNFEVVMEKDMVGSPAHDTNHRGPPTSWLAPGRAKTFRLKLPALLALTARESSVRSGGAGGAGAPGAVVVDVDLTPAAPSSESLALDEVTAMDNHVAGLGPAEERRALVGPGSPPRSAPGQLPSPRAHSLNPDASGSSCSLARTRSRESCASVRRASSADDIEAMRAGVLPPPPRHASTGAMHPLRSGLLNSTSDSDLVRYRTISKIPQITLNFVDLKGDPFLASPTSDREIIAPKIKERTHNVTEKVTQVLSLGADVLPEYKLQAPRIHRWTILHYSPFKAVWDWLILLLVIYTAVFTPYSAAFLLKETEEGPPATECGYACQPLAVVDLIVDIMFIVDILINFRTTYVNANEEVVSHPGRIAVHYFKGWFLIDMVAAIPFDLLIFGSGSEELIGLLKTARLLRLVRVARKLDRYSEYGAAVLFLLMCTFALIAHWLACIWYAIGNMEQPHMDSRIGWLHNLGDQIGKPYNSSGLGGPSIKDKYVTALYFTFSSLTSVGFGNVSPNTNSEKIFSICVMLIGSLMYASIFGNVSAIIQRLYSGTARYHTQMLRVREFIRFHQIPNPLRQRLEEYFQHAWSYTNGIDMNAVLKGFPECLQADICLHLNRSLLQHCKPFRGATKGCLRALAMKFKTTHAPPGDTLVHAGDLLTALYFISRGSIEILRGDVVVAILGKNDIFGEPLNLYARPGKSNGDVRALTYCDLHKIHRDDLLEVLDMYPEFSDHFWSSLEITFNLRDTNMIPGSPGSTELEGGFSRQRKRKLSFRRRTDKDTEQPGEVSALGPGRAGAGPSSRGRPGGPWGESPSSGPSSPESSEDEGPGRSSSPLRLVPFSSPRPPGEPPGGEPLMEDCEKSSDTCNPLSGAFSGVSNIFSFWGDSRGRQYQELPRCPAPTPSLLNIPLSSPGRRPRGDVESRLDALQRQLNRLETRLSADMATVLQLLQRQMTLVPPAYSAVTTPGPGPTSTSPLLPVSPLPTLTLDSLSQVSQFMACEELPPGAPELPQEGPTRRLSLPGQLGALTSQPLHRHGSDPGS
`O=C(NCCc1nc2ccccc2[nH]1)c1cc([N+](=O)[O-])cc([N+](=O)[O-])c1` was tested, and the “hERG current change (%, negative = inhibition) at 10uM” value was -8.57%. In the case of `N#Cc1ccccc1OCC(=O)Nc1c(C(=O)C2CC2)oc2ccccc12`, the “hERG current change (%, negative = inhibition) at 10uM” value is reported as 2.52%. `N#Cc1cc2cc3c(cc2nc1NCCNC(=S)NCCCN1CCOCC1)OCO3` was tested, and the “hERG current change (%, negative = inhibition) at 10uM” value was 14.2%. In the case of `O=c1[nH]nc(C(F)(F)F)c2nnn(Cc3ccccc3Cl)c12`, the “hERG current change (%, negative = inhibition) at 10uM” value is reported as 14.1%. With `COc1cc(-c2nc3c[n+](CC(=O)c4ccccc4)ccc3n2C)cc(OC)c1OC.[Br-]` the “hERG current change (%, negative = inhibition) at 10uM” value was 0.461%. `O=C(c1cnn(C(=O)c2cccc(S(=O)(=O)N3CCOCC3)c2)c1)c1cc(Cl)cc(Cl)c1O` was tested, and the “hERG current change (%, negative = inhibition) at 10uM” value was -44.5%. With `COc1cccc(N(CC(=O)NCC2CCCO2)C(=O)CNS(=O)(=O)c2ccccc2)c1` (stereo not shown) the “hERG current change (%, negative = inhibition) at 10uM” value was 23.1%. `Cc1ccc(C2CC(c3ccccc3)n3ncnc3N2)cc1` (stereo not shown) was tested, and the “hERG current change (%, negative = inhibition) at 10uM” value was -1.18%. `CN(Cc1ccccc1NCC(=O)Nc1ccccc1C#N)C1CCCCC1` was tested, and the “hERG current change (%, negative = inhibition) at 10uM” value was -33%. `O=C(O)CC1OCC=C2CN3CCC45C6=CC(=O)C(=O)C([N+](=O)[O-])=C6NC4C1C2CC35` (stereo not shown) was tested, and the “hERG current change (%, negative = inhibition) at 10uM” value was 10.1%. In the case of `Cn1cc(C(=O)N2CCCC(Nc3ccc(F)cc3)C2)c2ccccc21` (stereo not shown), the “hERG current change (%, negative = inhibition) at 10uM” value is reported as -21.1%. With `O=C(O)C1CCN1C1CCCCC1` (stereo not shown) the “hERG current change (%, negative = inhibition) at 10uM” value was 5.54%. With `O=C(Cn1ncc2c3ccccc3n(Cc3ccccc3F)c2c1=O)N1CCC2(CC1)OCCO2` the “hERG current change (%, negative = inhibition) at 10uM” value was -72.8%. In the case of `COc1ccc(Cn2c(C)nnc2-c2cnn(C)c2N)cc1`, the “hERG current change (%, negative = inhibition) at 10uM” value is reported as 14.8%. `CCOC(=O)C1(Cc2ccc(Cl)cc2)CCN(C(=O)C2CCCO2)CC1` (stereo not shown) was tested, and the “hERG current change (%, negative = inhibition) at 10uM” value was -33.2%. For `COC(=O)N/N=C(\C)c1ccccc1OC(F)F`, the “hERG current change (%, negative = inhibition) at 10uM” value was 1.52%. In the case of `Cc1cc(C(=O)NC2CC(C)(C)Cc3c2cnn3-c2cccc(F)c2)n(C)n1` (stereo not shown), the “hERG current change (%, negative = inhibition) at 10uM” value is reported as -32.6%. With `O=C(CCC(=O)N/N=C/c1ccc(Br)s1)NCc1ccccc1` the “hERG current change (%, negative = inhibition) at 10uM” value was 5.19%. `Cc1ccc2c(C(=O)CN3CCCC3)c(C)[nH]c2c1` was tested, and the “hERG current change (%, negative = inhibition) at 10uM” value was -6.89%. With `O=C1CCN(Cc2ccccc2)CCN1[C@H](CSc1ccccc1)Cc1ccccc1` the “hERG current change (%, negative = inhibition) at 10uM” value was -72.1%. In the case of `CN(C)c1ccc(/C=N/NC(=O)c2ccco2)cc1`, the “hERG current change (%, negative = inhibition) at 10uM” value is reported as 1%. For `CN(C(=O)COc1cc(=O)n(C)c2ccccc12)c1ccc(Cl)cc1`, the “hERG current change (%, negative = inhibition) at 10uM” value was -29.2%. With `C(=C\c1ccccc1)/CN1CCN(c2ncnc3c2oc2ccccc23)CC1` the “hERG current change (%, negative = inhibition) at 10uM” value was -53.7%. For `CSCCC(NC(=O)c1ccc(Cl)cc1Cl)C(=O)OC1CCCCC1=O` (stereo not shown), the “hERG current change (%, negative = inhibition) at 10uM” value was -26.7%. For `CSc1cccc(CN2CCC(CO)(Cc3cccc(C(F)(F)F)c3)CC2)c1`, the “hERG current change (%, negative = inhibition) at 10uM” value was -64.4%. `CC1(C)Cc2c(C#N)c(N3CCN(C(=O)c4ccco4)CC3)nc(-c3ccco3)c2CS1` was tested, and the “hERG current change (%, negative = inhibition) at 10uM” value was -21.6%. In the case of `Cc1ccc(-c2nc3cnccn3c2Nc2ccc3c(c2)OCO3)o1`, the “hERG current change (%, negative = inhibition) at 10uM” value is reported as -52.7%. In the case of `CC(Oc1ccc(Br)cc1)C(=O)Nc1cc(S(=O)(=O)N2CCOCC2)ccc1N1CCCC1` (stereo not shown), the “hERG current change (%, negative = inhibition) at 10uM” value is reported as -5.62%. With `O=C(NCCOc1ccc(Cl)cc1)C1CC(=O)N(c2ccc(F)cc2)C1` (stereo not shown) the “hERG current change (%, negative = inhibition) at 10uM” value was -69.4%. In the case of `CCOC(=O)c1cnc(SCC(=O)N2CCN(C(=O)c3ccco3)CC2)nc1N`, the “hERG current change (%, negative = inhibition) at 10uM” value is reported as -29.3%. `CN(C)c1ccc(/C=C2\SC(N3CCCCC3)=NC2=O)cc1` was tested, and the “hERG current change (%, negative = inhibition) at 10uM” value was -21.8%. For `O=C(CSc1ccccc1)N1CCN(C(=O)c2ccco2)CC1`, the “hERG current change (%, negative = inhibition) at 10uM” value was -10.1%. In the case of `O=C1CC(c2ccccc2)n2nc(NC(=O)C3CCCO3)nc2N1` (stereo not shown), the “hERG current change (%, negative = inhibition) at 10uM” value is reported as -10%. `CN(c1ccccc1)C(c1ccc(F)cc1)c1nnnn1CC1CCCO1.Cl` (stereo not shown) was tested, and the “hERG current change (%, negative = inhibition) at 10uM” value was -14.1%. With `O=C(C1CCCN(S(=O)(=O)c2cccc3cccnc23)C1)N1CCN(c2ccc(F)cc2)CC1` (stereo not shown) the “hERG current change (%, negative = inhibition) at 10uM” value was -67.5%. In the case of `COCCNC(=O)/C(C#N)=C/c1ccc(O)c([N+](=O)[O-])c1`, the “hERG current change (%, negative = inhibition) at 10uM” value is reported as 14.7%. With `O=C(NCc1ccco1)c1ccccc1` the “hERG current change (%, negative = inhibition) at 10uM” value was 8.8%. For `O=C(N/N=C/c1ccco1)c1cc(-c2cccs2)[nH]n1`, the “hERG current change (%, negative = inhibition) at 10uM” value was 1.93%. In the case of `C=CCNC(=O)C(=O)Nc1ccc2c(c1)N(S(=O)(=O)c1cccs1)CCC2`, the “hERG current change (%, negative = inhibition) at 10uM” value is reported as -14.7%. With `O=C(CCNC(=O)c1ccc([N+](=O)[O-])cc1)Nc1ccccc1N1CCCCC1` the “hERG current change (%, negative = inhibition) at 10uM” value was -34.9%. `Cc1nc2ccccn2c1CN(C)C(=O)C1CCC(=O)N(CCc2cccc(F)c2)C1` (stereo not shown) was tested, and the “hERG current change (%, negative = inhibition) at 10uM” value was -75.6%. `COc1cc(OC)c(OC)cc1CN(C)CC1CCCN(CCc2ccccc2F)C1` (stereo not shown) was tested, and the “hERG current change (%, negative = inhibition) at 10uM” value was -2.33%. In the case of `Cc1ccc(C(=O)OC2CCN(c3ccc([N+](=O)[O-])cc3)CC2)cc1`, the “hERG current change (%, negative = inhibition) at 10uM” value is reported as -1.78%. With `CC1(C)CC(=O)C=C(Nc2ccc3c(c2)CCC3)C1` the “hERG current change (%, negative = inhibition) at 10uM” value was -2.73%. `O=C(NCc1cccs1)c1cc(-c2ccccc2)nn1CC1CC(c2cccnc2)=NO1` (stereo not shown) was tested, and the “hERG current change (%, negative = inhibition) at 10uM” value was -51.8%. With `Cc1ccc(NC(=S)N2CCN(CCN3C(=O)c4cccc5cccc(c45)C3=O)CC2)cc1` the “hERG current change (%, negative = inhibition) at 10uM” value was -1.29%. In the case of `CN(C(=O)c1ccccc1OC1CCN(S(C)(=O)=O)CC1)C1CCOC1` (stereo not shown), the “hERG current change (%, negative = inhibition) at 10uM” value is reported as 11.7%. With `Cc1ccc(S(=O)(=O)Nc2ccccc2)cc1C(=O)N1CCCC1` the “hERG current change (%, negative = inhibition) at 10uM” value was -4.95%. For `CC(Nc1nc(-c2cccc(Br)c2)cs1)c1nc2cc(Cl)c(N3CCCCC3)cc2n1CCOCCO` (stereo not shown), the “hERG current change (%, negative = inhibition) at 10uM” value was -19.1%. For `CC(=O)N1CCN(C(=O)c2cc(-c3cccc4ccccc34)nc3ccccc23)CC1`, the “hERG current change (%, negative = inhibition) at 10uM” value was -28.9%. For `O=C(NCc1ccccc1)c1ccc(N2CCC3(CC2)CC(c2ccc(Cl)cc2)=NO3)c([N+](=O)[O-])c1`, the “hERG current change (%, negative = inhibition) at 10uM” value was 11.6%. With `OCCn1ccc(-c2ccccc2OCc2ccc(F)cc2)n1` the “hERG current change (%, negative = inhibition) at 10uM” value was 4.9%. For `Cc1cc(C(=O)Nc2ccc(S(=O)(=O)N3CCCC3)cc2)no1`, the “hERG current change (%, negative = inhibition) at 10uM” value was 23.6%. In the case of `CCCN1CCN(CCCNC(=O)Cn2nc(-c3ccc(C)cc3)ccc2=O)CC1`, the “hERG current change (%, negative = inhibition) at 10uM” value is reported as -24.6%. For `O=C(CCCC1=NS(=O)(=O)c2ccccc2N1)N1CCN(c2ccc([N+](=O)[O-])cc2)CC1`, the “hERG current change (%, negative = inhibition) at 10uM” value was -1.34%. For `COc1ccc(/C(N)=N/OC(=O)c2ccc(OC)c([N+](=O)[O-])c2)cc1OC`, the “hERG current change (%, negative = inhibition) at 10uM” value was -65%. For `Cc1ccc(CN2CCCC(C(=O)c3sccc3C)C2)o1` (stereo not shown), the “hERG current change (%, negative = inhibition) at 10uM” value was -11%. In the case of `O=c1c2ccccc2nc2n1CC/C2=C\N1CCN(c2ccc([N+](=O)[O-])cc2)CC1`, the “hERG current change (%, negative = inhibition) at 10uM” value is reported as -78.1%.
